# Laboratory results: PubChem BioAssay (Tox21)
# “And” between values parts separate entries of the source, which are not always exact repeats. Equal entries are not always repeated. Inconclusive results are not listed. Where a call stands in place of a potency, no number is given. The source made the active and inactive calls. The call rests on the fitted dose curve; in most records, active means well fitted cell-killing curve with a large enough effect in the repeat runs; inconclusive means weak or mixed curves; inactive means no such curve, though single readings can be large or run the other way.
# Test: qHTS assay to identify small molecule antagonists of the androgen receptor (AR) signaling pathway - cell viability counter screen (AID 743033; further: nearly all actives have a fitted effect of over 45% in size)
# Settings: AR-bla HEK293 viability, CellTiter-Glo luminescence, 16 h; series mostly up to 58.5 µM
# Excerpt: National Center for Advancing Translational Sciences [NCATS]
# NIH Chemical Genomics Center [NCGC]
# U.S. Environmental Protection Agency [EPA]
# National Institutes of Environmental Health Sciences [NIEHS]
# National Toxicology Program [NTP]
# U.S. Food and Drug Administration [FDA]
# Androgen receptor (AR), a nuclear hormone receptor, plays a critical role in AR-dependent prostate cancer and other androgen related diseases. Endocrine disrupting chemicals (EDCs) and their interactions with steroid hormone receptors like AR may cause disruption of normal endocrine function as well as interfere with metabolic homeostasis, reproduction, developmental and behavioral functions. To identify the compounds that inhibit AR signaling, GeneBLAzer AR-UAS-bla-GripTite cell line (Invitrogen, Carlsbad, CA, USA) containing a beta-lactamase reporter gene under control of an Upstream Activator Sequence (UAS) stably integrated into HEK293 cells was used to screen the Tox21 10K compound library. The cytotoxicity of the Tox21 compound library against the AR-bla cell line was tested in parallel by measuring the cell viability using CellTiter-Glo assay in the same wells.
# Tox21 Assay Protocol Summary:
# AR-bla cells were dispensed at 2,000 cells/5 uL of assay medium per well into black wall/clear-bottom 1536-well plates using a Multidrop Combi (ThermoFisher Scientific, Waltham, MA) dispenser. After the assay plates were incubated at a 37C and 5% CO2 for 4 hr, 23 nL of compounds dissolved in DMSO, positive controls or DMSO only was transferred to the assay plate by a Pintool station (Kalypsys, San Diego, CA), followed by addition of 1 uL of agonist (R1881) in culture medium using a Bioraptr Flying Reagent Dispenser (FRD) workstation (Beckman Coulter, Indianapolis, IN, USA). The plates were incubated at a 37C and 5% CO2 for 16 h. After 1 uL of LiveBLAzerTM B/G FRET substrate was added using a Bioraptr FRD, the plates were incubated at room temperature for 2 h and fluorescence intensity was measured by an Envision plate reader (PerkinElmer, Shelton, CT). For cell viability readout that measures cytotoxicity, 4 ul/well of CellTiter-Glo reagent was added into the assay plates using a Bioraptr FRD. After 30 min incubation at room temperature, the luminescence intensity in the plates was measured using a ViewLux (PerkinElmer) plate reader.
# Potency means the concentration at half of the fitted maximal effect.
row,SMILES,Potency
1,[Cl][Sb]([Cl])[Cl],inactive
2,CCCCCCCCCBr,inactive
3,CC1(C)C(/C=C(\Cl)C(F)(F)F)C1C(=O)OC(C#N)c1cccc(Oc2ccccc2)c1 (stereo not given),inactive
4,CCOP(=S)(OCC)OC(Cl)C(Cl)(Cl)Cl (stereo not given),inactive
5,COc1ccc(N)cc1N,16 µM (active) and 18.7 µM (active)
6,CC(c1ccc(O)cc1)c1ccc(O)cc1,inactive
7,CC(=O)c1cc(C(C)(C)C)cc2c1CCC2(C)C,inactive
8,Clc1ccc(CCC(Cn2ccnc2)Sc2c(Cl)cccc2Cl)cc1 (stereo not given),inactive
9,Oc1cc(Cl)c(Cl)c(Cl)c1,32.9 µM (active)
10,Cc1cc(C(F)(C(F)(F)F)C(F)(F)F)ccc1NC(=O)c1cccc(I)c1C(=O)NC(C)(C)CS(C)(=O)=O,inactive
11,N#CCCC(Br)(C#N)CBr (stereo not given),24.5 µM (active)
12,CN(C)[C@@H]1C(=O)C(C(N)=O)=C(O)[C@@]2(O)C(=O)C3=C(O)c4c(O)ccc(Cl)c4[C@@](C)(O)[C@H]3C[C@@H]12,inactive
13,CC(C)OC(=S)S,17.4 µM (active)
14,O=[N+]([O-])c1ccc(Oc2ccc(C(F)(F)F)cc2[N+](=O)[O-])cc1,inactive
15,COc1cccc(C(=O)CCN[C@@H](C)[C@H](O)c2ccccc2)c1,inactive
16,CCCN(CC)CC1COC2(CCC(C(C)(C)C)CC2)O1 (stereo not given),inactive
17,C=CC(=O)OCC(COC(=O)C=C)(COC(=O)C=C)COC(=O)C=C,6.92 µM (active)
18,CC(C)(C)OO,inactive
19,CC(C)Oc1cccc(NC(=O)c2ccccc2C(F)(F)F)c1,inactive
20,C[C@@H]1O[C@@H](O[C@@H]2C=C3CC[C@@H]4[C@H](CC[C@]5(C)[C@@H](c6ccc(=O)oc6)CC[C@]45O)[C@@]3(C)CC2)[C@H](O)[C@H](O)[C@H]1O,0.0057 µM (active)

row,SMILES,Potency
1,CN(C)C(=S)S,15.8 µM (active) and 1.54 µM (active) and 9.77 µM (active)
2,ClCc1ccc(Cl)cc1Cl,inactive
3,N#C/C=C/C#N,inactive
4,CS(=O)(=O)c1ccc(C(=O)C2C(=O)CCCC2=O)c([N+](=O)[O-])c1,inactive
5,c1ccc2c(c1)OCC(C1=NCCN1)O2 (stereo not given),inactive
6,CCCSP(=O)(OCC)SCCC,inactive
7,ClC1=C(Cl)C2(Cl)C3C(Cl)C(Cl)CC3C1(Cl)C2(Cl)Cl (stereo not given),49 µM (active)
8,COC12CC[C@@]3(C[C@@H]1C(C)(O)C(C)(C)C)[C@H]1Cc4ccc(O)c5c4[C@@]3(CCN1CC1CC1)[C@H]2O5 (stereo not given in full),54.6 µM (active)
9,CC(C)[C@H](C(=O)OC(C#N)c1cccc(Oc2ccccc2)c1)c1ccc(OC(F)F)cc1 (stereo not given in full),inactive
10,CC(C)CCCCCCCOP(=O)(Oc1ccccc1)Oc1ccccc1,inactive
11,COc1cc(N)c(Cl)cc1C(=O)NC1CN2CCC1CC2 (stereo not given),inactive
12,CC(C)N1C(=O)N(c2ccccc2)CSC1=NC(C)(C)C,inactive
13,CN(C)C(=S)[S-].CN(C)C(=S)[S-].[Cu+2],2.99 µM (active)
14,ClC(Cl)=C(c1ccc(Cl)cc1)c1ccc(Cl)cc1,inactive
15,CC(C)(C)c1cc([N+](=O)[O-])cc(C(C)(C)C)c1O,5.49 µM (active)
16,ClC1=C(Cl)C2(Cl)C3C(Cl)C=CC3C1(Cl)C2(Cl)Cl (stereo not given),inactive
17,CC1CCC(C(C)C)C(OC(=O)c2ccccc2N)C1 (stereo not given),inactive
18,CC(C)CCCCCOC(=O)c1ccccc1C(=O)OCCCCCC(C)C,inactive
19,CC(C)CC(C)N (stereo not given),inactive
20,O=c1ssc(Cl)c1Cl,43.6 µM (active)
